The target of test [1] is High affinity nerve growth factor receptor (Homo sapiens) (UniProt P04629). The note with it: at 1 µM.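 Note: each value is the mean percent inhibition of TRKA.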
The target in test [2] is BDNF/NT-3 growth factors receptor (Homo sapiens) (UniProt Q16620). The conditions noted are these: at 0.1 µM.
Test [3] shares this target. The note with it: at 1 µM.
The target of test [4] is NT-3 growth factor receptor (Homo sapiens) (UniProt Q16288). The note with it: at 0.1 µM.
Test [5] shares this target. The note with it: at 1 µM.
The target in test [6] is T1, Tyrosine-protein kinase TXK (Homo sapiens) (UniProt P42681).
T1 sequence (whole entry): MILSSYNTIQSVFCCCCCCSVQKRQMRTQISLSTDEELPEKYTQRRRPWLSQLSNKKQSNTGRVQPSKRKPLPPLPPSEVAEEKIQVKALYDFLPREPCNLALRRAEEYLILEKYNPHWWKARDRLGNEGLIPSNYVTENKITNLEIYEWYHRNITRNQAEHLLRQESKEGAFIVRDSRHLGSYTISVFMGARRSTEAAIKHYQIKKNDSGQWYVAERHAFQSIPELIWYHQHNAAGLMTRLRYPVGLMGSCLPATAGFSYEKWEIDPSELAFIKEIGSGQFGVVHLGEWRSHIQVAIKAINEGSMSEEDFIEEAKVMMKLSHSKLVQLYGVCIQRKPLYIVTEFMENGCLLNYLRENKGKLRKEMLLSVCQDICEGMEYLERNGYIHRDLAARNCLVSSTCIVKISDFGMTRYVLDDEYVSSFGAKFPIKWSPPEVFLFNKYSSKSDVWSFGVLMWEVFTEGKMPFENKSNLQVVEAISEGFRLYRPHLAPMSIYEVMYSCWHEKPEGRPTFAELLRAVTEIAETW
The note with it: at 0.1 µM.

Test [7] deals with T1, Tyrosine-protein kinase TXK (Homo sapiens). The note with it: at 1 µM.
Test [8] concerns the target Non-receptor tyrosine-protein kinase TYK2 (Homo sapiens) (UniProt P29597). The conditions noted are these: at 0.1 µM.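 Note: each value is a mean of the inhibition readings.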
The target in test [9] is T2, Dual specificity protein kinase TTK (Homo sapiens) (UniProt P33981).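 Note: reported figures are mean TTK inhibition at 1 µM.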
T2 sequence (whole entry): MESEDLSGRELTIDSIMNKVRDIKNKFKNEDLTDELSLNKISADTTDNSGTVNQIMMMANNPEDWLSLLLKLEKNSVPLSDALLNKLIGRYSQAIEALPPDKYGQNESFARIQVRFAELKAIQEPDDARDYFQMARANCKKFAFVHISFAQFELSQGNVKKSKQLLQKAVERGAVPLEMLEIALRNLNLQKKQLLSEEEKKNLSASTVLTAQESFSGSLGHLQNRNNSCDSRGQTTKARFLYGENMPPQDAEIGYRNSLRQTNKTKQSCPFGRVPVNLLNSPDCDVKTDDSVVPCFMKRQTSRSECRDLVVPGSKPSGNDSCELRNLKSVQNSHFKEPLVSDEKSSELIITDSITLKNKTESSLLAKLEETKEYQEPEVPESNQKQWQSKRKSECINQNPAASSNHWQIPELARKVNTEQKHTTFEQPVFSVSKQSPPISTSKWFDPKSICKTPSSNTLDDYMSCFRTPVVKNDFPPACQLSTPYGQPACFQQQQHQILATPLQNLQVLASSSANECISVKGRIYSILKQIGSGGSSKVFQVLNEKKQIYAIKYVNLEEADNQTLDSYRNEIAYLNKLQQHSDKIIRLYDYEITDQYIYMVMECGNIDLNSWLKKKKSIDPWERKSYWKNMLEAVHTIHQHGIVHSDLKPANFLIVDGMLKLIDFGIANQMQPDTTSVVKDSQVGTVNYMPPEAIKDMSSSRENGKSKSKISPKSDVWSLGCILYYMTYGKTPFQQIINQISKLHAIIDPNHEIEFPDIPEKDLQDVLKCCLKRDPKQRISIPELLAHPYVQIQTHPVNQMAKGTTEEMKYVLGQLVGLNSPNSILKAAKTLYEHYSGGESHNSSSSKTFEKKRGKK
The note with it: at 1 µM.

Test [10] has as its target T3, Aurora kinase A (Homo sapiens) (UniProt O14965).
T3 sequence (whole entry): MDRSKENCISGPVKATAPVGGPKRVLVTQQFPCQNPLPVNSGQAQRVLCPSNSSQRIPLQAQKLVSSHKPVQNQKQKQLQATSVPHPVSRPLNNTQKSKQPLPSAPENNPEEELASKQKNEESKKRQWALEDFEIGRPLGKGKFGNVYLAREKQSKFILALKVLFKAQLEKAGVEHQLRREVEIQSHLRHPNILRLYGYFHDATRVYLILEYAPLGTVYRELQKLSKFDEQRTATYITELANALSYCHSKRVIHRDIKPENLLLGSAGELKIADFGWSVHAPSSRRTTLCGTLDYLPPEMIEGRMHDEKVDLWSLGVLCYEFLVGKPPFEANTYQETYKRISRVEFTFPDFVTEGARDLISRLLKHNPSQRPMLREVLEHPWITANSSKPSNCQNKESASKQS
The conditions noted are these: at 0.1 µM.

Test [11] has as its target T3, Aurora kinase A (Homo sapiens). The note with it: at 1 µM.
Test [12] concerns the target Aurora kinase B (Homo sapiens) (UniProt Q96GD4). The note with it: at 0.1 µM.
Test [13] shares this target. The conditions noted are these: at 1 µM.
Test [14] concerns the target T4, Aurora kinase C (Homo sapiens) (UniProt Q9UQB9).
T4 sequence (whole entry): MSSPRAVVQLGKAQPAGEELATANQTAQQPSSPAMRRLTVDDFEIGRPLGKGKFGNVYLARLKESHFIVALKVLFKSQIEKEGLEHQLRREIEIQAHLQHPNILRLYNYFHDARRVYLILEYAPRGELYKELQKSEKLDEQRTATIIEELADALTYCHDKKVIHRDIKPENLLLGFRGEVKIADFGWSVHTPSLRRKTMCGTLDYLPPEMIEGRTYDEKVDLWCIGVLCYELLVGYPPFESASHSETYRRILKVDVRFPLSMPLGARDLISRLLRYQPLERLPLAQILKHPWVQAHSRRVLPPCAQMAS
The note with it: at 0.1 µM.

In test [15] the target is T4, Aurora kinase C (Homo sapiens). The conditions noted are these: at 1 µM.
In test [16] the target is Serine/threonine-protein kinase 10 (Homo sapiens) (UniProt O94804). The note with it: at 0.1 µM.
Test [17] has the same target. The conditions noted are these: at 1 µM.
Test [18] concerns the target T5, Mitogen-activated protein kinase kinase kinase kinase 2 (Homo sapiens) (UniProt Q12851).
T5 sequence (whole entry): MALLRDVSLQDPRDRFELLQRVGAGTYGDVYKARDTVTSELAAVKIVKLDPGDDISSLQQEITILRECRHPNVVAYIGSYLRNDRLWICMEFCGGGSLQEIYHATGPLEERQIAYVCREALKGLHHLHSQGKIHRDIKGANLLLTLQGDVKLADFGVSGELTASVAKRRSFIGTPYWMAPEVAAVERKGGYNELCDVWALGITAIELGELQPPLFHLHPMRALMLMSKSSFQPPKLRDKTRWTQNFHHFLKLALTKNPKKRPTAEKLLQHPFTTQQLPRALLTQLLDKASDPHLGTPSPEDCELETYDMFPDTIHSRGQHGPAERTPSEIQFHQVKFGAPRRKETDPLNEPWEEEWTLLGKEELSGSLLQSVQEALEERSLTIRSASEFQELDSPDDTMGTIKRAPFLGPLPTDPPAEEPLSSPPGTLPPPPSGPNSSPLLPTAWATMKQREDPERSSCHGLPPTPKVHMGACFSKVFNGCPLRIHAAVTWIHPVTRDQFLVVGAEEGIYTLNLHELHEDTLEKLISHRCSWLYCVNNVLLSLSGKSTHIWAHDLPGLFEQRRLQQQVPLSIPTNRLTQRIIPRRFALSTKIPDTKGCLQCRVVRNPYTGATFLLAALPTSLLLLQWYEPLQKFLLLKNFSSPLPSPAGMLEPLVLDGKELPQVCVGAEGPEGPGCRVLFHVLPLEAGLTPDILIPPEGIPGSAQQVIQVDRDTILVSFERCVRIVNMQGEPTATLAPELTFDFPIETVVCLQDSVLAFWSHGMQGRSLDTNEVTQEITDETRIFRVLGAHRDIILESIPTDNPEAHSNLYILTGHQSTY
The note with it: at 0.1 µM.

For test [19], the target named is T5, Mitogen-activated protein kinase kinase kinase kinase 2 (Homo sapiens). The conditions noted are these: at 1 µM.
Test [20] has as its target Mitogen-activated protein kinase kinase kinase kinase 4 (Homo sapiens) (UniProt O95819). The note with it: at 0.1 µM.

Mitogen-activated protein kinase kinase kinase kinase 4 (Homo sapiens), sequence (O95819 2-1239 limits assumed): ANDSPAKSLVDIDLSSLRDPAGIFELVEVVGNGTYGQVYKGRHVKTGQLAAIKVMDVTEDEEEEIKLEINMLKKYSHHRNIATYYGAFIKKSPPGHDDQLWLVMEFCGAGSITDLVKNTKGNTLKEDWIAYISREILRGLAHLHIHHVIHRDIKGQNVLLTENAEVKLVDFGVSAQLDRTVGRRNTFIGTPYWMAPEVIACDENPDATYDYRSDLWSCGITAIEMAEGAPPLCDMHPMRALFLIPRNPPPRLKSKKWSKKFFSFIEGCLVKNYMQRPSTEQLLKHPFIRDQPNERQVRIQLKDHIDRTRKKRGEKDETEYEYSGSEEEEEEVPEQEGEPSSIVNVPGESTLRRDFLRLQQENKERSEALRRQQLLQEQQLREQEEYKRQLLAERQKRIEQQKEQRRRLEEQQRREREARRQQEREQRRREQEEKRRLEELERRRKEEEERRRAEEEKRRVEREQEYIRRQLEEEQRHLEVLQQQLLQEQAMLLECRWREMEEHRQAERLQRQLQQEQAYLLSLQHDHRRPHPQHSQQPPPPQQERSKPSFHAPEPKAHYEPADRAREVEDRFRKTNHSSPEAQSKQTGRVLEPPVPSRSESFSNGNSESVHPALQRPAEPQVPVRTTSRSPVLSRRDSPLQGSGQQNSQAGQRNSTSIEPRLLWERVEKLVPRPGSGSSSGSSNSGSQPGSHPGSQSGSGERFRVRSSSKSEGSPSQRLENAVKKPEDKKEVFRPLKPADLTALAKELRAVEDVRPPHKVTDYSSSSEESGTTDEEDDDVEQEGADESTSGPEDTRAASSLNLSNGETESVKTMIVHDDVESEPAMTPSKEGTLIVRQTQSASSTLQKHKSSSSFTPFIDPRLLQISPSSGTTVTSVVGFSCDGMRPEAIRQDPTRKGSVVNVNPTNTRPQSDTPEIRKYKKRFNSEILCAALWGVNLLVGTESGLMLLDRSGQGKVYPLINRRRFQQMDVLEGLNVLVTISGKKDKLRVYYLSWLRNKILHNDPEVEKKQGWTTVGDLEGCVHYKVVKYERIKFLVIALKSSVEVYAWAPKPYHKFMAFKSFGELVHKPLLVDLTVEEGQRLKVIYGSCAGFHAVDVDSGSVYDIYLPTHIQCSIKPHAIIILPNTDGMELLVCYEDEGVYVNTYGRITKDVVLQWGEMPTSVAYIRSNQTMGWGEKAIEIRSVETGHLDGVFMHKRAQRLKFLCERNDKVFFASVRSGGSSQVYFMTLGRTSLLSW
High affinity nerve growth factor receptor (Homo sapiens), sequence (P04629 33-796 limits assumed): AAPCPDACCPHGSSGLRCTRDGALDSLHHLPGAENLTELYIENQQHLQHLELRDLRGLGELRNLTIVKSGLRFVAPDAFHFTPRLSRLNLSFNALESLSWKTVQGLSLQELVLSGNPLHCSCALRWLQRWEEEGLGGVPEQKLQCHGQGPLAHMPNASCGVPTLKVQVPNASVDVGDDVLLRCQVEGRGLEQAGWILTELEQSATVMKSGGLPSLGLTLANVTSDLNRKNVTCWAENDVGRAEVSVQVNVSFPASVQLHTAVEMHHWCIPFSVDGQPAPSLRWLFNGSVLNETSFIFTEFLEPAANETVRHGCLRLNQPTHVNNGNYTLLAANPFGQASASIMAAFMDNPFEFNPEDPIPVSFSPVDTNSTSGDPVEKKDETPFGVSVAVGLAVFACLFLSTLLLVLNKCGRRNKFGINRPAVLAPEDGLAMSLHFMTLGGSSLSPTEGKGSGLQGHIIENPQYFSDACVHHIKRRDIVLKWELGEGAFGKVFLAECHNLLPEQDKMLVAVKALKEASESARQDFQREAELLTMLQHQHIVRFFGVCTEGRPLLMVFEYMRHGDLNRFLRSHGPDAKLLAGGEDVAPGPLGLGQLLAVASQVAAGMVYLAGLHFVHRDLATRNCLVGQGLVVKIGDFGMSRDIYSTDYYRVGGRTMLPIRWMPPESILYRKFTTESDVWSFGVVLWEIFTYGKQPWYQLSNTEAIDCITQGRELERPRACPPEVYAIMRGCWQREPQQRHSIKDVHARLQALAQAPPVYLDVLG
BDNF/NT-3 growth factors receptor (Homo sapiens), sequence (Q16620 32-822 limits assumed): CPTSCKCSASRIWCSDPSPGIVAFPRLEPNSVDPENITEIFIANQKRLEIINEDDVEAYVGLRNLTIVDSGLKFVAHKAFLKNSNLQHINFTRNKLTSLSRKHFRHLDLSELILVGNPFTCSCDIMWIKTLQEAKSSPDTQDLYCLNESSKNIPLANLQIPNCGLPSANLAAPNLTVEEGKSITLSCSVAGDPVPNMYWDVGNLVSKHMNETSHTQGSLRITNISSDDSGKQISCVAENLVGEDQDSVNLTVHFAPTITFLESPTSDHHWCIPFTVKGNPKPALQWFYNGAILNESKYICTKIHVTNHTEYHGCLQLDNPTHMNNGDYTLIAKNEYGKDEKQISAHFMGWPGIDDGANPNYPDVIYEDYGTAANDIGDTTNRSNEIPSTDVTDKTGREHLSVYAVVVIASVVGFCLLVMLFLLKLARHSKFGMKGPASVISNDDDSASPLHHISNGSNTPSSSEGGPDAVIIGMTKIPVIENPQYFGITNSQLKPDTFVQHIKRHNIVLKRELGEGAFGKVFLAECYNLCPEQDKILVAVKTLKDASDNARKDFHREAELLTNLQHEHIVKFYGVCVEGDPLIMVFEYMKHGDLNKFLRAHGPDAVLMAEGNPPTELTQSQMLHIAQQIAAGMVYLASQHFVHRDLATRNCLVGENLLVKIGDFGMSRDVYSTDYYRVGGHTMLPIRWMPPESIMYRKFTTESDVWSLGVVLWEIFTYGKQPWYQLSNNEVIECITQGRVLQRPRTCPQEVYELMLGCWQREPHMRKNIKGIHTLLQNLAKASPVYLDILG
Non-receptor tyrosine-protein kinase TYK2 (Homo sapiens), sequence (P29597 whole entry): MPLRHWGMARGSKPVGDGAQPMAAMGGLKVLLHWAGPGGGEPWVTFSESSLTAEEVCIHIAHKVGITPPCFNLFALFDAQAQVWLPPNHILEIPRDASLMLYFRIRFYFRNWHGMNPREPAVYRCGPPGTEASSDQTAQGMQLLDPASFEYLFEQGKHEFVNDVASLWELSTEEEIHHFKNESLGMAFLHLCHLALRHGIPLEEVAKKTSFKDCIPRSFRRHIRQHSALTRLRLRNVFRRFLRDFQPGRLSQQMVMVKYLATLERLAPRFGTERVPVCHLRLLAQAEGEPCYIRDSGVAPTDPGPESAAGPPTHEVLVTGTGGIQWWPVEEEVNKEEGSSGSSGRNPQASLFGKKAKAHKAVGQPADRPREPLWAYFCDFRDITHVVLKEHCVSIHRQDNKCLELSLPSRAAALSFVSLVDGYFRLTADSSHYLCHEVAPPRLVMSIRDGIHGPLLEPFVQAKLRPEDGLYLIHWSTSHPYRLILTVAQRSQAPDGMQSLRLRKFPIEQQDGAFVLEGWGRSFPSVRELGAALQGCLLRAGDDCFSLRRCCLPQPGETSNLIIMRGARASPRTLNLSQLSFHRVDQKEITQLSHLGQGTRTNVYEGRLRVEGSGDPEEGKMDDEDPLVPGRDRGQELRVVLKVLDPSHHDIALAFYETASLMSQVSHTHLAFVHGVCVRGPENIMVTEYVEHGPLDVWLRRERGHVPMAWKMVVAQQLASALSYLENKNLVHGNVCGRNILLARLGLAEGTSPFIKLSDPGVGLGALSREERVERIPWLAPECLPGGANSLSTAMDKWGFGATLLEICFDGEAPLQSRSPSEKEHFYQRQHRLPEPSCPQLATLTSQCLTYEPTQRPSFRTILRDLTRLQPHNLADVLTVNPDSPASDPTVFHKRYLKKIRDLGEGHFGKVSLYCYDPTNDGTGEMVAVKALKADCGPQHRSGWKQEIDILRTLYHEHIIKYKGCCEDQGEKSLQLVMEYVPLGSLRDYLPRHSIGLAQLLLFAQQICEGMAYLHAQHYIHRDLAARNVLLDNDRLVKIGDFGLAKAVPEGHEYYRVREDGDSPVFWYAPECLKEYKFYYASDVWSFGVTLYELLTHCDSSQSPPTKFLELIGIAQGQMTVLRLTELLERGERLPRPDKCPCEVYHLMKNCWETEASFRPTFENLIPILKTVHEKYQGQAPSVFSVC
NT-3 growth factor receptor (Homo sapiens), sequence (Q16288 32-839 limits assumed): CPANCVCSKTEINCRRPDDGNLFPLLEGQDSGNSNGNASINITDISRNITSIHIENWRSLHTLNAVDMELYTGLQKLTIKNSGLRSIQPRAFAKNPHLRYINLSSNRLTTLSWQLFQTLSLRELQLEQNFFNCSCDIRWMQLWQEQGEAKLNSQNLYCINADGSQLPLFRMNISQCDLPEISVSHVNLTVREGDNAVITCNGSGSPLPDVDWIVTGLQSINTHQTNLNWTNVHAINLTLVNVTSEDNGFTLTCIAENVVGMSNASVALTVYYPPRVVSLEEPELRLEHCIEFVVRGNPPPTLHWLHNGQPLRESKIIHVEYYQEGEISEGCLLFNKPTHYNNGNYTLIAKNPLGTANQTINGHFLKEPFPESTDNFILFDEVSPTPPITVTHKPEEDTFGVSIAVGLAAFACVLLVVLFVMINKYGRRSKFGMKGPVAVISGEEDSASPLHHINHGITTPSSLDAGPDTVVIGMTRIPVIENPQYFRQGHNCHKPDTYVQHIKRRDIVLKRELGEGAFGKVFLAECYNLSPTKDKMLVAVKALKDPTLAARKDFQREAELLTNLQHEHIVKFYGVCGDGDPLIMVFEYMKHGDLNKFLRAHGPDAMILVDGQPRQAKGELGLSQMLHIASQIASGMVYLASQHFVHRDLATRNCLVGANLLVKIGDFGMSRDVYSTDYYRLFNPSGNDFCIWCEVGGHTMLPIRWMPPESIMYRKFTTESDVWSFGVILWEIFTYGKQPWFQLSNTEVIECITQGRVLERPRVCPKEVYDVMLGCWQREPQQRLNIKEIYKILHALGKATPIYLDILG

In general, inhibition refers to the drop in the measured response relative to a control, in per cent. With `CN(C)CCOc1ccc(-c2nc(-c3ccncc3)c(-c3ccc4c(c3)CC/C4=N\O)[nH]2)cc1`, the inhibition in test [1] was determined as 0.58%; in test [2], 1.83%; in [3], 3.37%; in test [4] it was 1.52%; in test [5], 2.87%; in test [6], 2.32%. Besides, the inhibition is 3.33% in test [7]; -2.09% in [8]; 7.21% in [9]; 1.33% in test [10]; 12% in test [11]; 1.63% in test [12]. The inhibition in test [13] is 6.16%; in [14] it was 1.74%; in [15] it was -1.31%; in test [16] it was 22.1%; in test [17] it was 69.2%; in [18] it was 0.69%. Further, the inhibition in test [19] amounted to 3.44%; in [20], 9.59%.
With `O=C(O[C@H]1CN[C@H](C#Cc2cc3ncnc(Nc4ccc(Cc5ccccc5)cc4)c3s2)C1)N1CCOCC1`, the inhibition in [1] is -3.47%; in test [2], 0.67%; in test [3], 1.13%; in test [4], -0.77%; in [5] it was -1.7%; in test [6] it was -0.97%. The inhibition in test [7] was 1.36%; in test [8], -1.59%; in test [9], 1.6%; in test [10], 0%; in test [11] it was 1.29%; in test [12], 1.27%. In addition, the inhibition was 2.04% in test [13]; -0.18% in test [14]; 5.53% in test [15]; 3.08% in [16]; 7.29% in test [17]; 0.39% in test [18]. In addition, the inhibition in test [19] is 0.86%; in test [20], -0.42%.
With `COc1cc2ncn(-c3cc(OCc4ccccc4C(F)(F)F)c(C(=O)N(C)C)s3)c2cc1OC`, the inhibition in [1] is 8.1%; in test [2], -0.07%; in test [3] it was 7.43%; in test [4], 5.43%; in [5] it was 16.2%; in [6] it was 1.47%. Further, the inhibition is 3.4% in test [7]; -4.64% in test [8]; 10.4% in test [9]; 0.68% in test [10]; 9.82% in [11]; 5.54% in test [12]. Also, the inhibition in test [13] came out at 31.1%; in test [14], 3.22%; in [15], 46.2%; in test [16], 12.9%; in test [17], 55.8%; in test [18] it was 0.57%. In addition, the results for the inhibition in test [19] and in test [20] were 2.23% and 0.42%, respectively.
On to `CC1=C(C(=O)Nc2cc(Cl)c3[nH]ncc3c2)C(c2ccc(C(F)(F)F)cc2)CC(=O)N1` (stereo not given), for which the inhibition in test [1] was determined as 2.71%; in test [2], 2.52%; in [3], 3.55%; in test [4] it was 3.39%; in test [5], 6.01%; in test [6], 2.42%. Moreover, the inhibition in test [7] was 1.68%; in [8], -1.59%; in test [9], 5.07%; in test [10], 3.11%; in [11], 16.6%; in test [12], 2.95%. The inhibition in [13] came to 10%; in [14], 0.68%; in test [15] it was 7.15%; in test [16], 6.25%; in test [17], 7.45%; in test [18] it was 2%. Moreover, the figures for the inhibition in [19] and in [20] were 3.92% and 2.89%, respectively.
As for `CS(=O)(=O)CCNCc1coc(-c2ccc3ncnc(Nc4ccc(OCc5ccccc5)cc4)c3c2)c1`, the inhibition in test [1] was 4.8%; in test [2], 2%; in test [3], 4.13%; in test [4] it was 2.96%; in [5] it was 4.88%; in test [6] it was 4.16%. Also, the inhibition in [7] amounted to 3.86%; in test [8] it was 1.95%; in test [9] it was 2.54%; in test [10], 2.4%; in [11], 4.78%; in [12] it was 1.47%. For the same molecule, the inhibition in [13] came to 9.78%; in test [14], 1.46%; in test [15], 8.58%; in test [16], 8.03%; in [17] it was 6.21%; in test [18], 0.9%. In addition, the inhibition is 3.83% in [19] and 3.41% in test [20].
In the case of `COc1ccc(CNC(=O)c2ccc(-c3cc(-c4nnc(C)o4)ccc3C)cc2)cc1`, the inhibition in [1] was -1.3%; in test [2], 1.54%; in [3] it was 4.36%; in test [4] it was 2.79%; in test [5], 5.45%; in test [6] it was 3.95%. Moreover, the inhibition in [7] was 3.7%; in [8], 0.15%; in test [9], 6.7%; in [10], -0.94%; in test [11] it was 4.73%; in [12], 5.79%. In addition, the inhibition in test [13] is 6.54%; in test [14], 2.85%; in test [15] it was -5.63%; in test [16], 13.2%; in test [17], 20.7%; in test [18], 4%. Further, the values for the inhibition in test [19] and in test [20] were 6.93% and 3.14%, respectively.

(Values after ChEMBL document CHEMBL1961873, “Compounds: GSK PKIS; Assays: Nanosyn kinase panel” (2012).)
